# Source: PubChem (Broad Institute)
# HIF act: HIF pathway transcriptional activation; U2OS HRE-luciferase reporter, luminescence; normalized: DMSO 0%, desferrioxamine 100%; activation, % at 7.5 µM (by protocol); actives 0.32% (n = 300,000); AID 1910;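 active means mean activation of at least 10% of the iron chelator positive control signal, with at least half of replicates also reaching 10%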
# SUMO Mot1 rescue: inhibitors of SUMOylation pathway: yeast Mot1-301 growth rescue | S. cerevisiae Mot1-301 growth rescue, ATP luminescence, 38.5C; percent above DMSO median, 100 means doubled | growth rescue, % at 18.8 µM | actives 1% (n = 320,000) | AID 2716;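 active means every valid replicate shows activation above 250% relative to neutral control wells; inactive means the rest, any valid replicate at or below 250%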;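 further: OY570 slx delta 5 strain wells were the positive control but not used for scaling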
# ALR H2O2 inh: inhibitors of human sulfhydryl oxidase ALR; actives 3.8% (n = 290,000); purified ALR, DTT oxidation, H2O2 HRP-luminol luminescence; inhibition, % (concentration not given with the values);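 active means mean replicate inhibition above about 79%, with every replicate also reaching it, limit read from the data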
# Target sequence (P55789 whole entry, looked up): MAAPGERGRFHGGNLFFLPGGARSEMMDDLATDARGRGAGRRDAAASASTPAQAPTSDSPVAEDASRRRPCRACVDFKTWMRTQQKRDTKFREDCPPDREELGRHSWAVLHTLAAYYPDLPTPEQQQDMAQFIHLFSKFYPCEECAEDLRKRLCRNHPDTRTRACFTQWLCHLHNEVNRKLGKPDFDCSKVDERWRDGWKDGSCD
# AI-2 QS mod: modulates the Vibrio harveyi AI-2 quorum sensing system; Vibrio harveyi JMH597 AI-2 luminescence/OD600 ratio, 9 h; stronger effect = lower value; strain lacks LuxN and CqsS sensors; 0 = neutral-control median; activity change, % at 7.5 µM; actives 0.4% (n = 300,000); AID 2094; in the data active means activity change below about -75%, passing the limit was not always enough;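 further: luminescence divided by OD600 gain over 9 h not by final OD600 alone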
# Yeast Mot1 SUMO: SUMO pathway inhibitors in yeast Mot1-301 growth; AID 493004; 2,300 tested, under 10 active; shares compounds with SUMO Mot1 rescue; S. cerevisiae Mot1-301 galactose growth, ATP luminescence, 24 h; -100 = growth of slx-deleted rescue strain; growth activity, percent, % at 42 µM;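 active means Signal drops as the depositor expects, and the fitted half-maximal dose is no more than ten times the top valid tested dose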;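 further: more negative values mean stronger growth rescue toward the control strain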
# * marks the source's active call; other numbers are inactive results; . = not tested or not shown; + = active, no number. A selection: hits, their analogues and other compounds. The true share with any hit is near 4.8%.
SMILES,HIF act,SUMO Mot1 rescue,ALR H2O2 inh,AI-2 QS mod,Yeast Mot1 SUMO
CC(=O)Nc1ccc(/C=N/Nc2nc3ccccc3[nH]2)cc1,1.7,-6.1,.,4.7,.
Cc1ccc(C(C(=O)Nc2ccc3c(c2)OCO3)N(C)C(=O)/C=C\c2ccc3c(c2)OCO3)cc1 (configuration not stated),-0.6,382.9*,.,23.1,0.2
CCC(C(=O)OC)n1cnc2c(nnn2-c2ccc(F)cc2)c1=O (configuration not stated),0.6,118.9,0.6,36.1,.
COc1ccc(C(=O)N/N=C(\C)Cn2nc([N+](=O)[O-])cc2C)cc1,0.8,214.5,-1.5,21.9,.
COc1ccc(Nc2oc(-c3ccccc3F)nc2C#N)cc1,3.9,-14.1,-5.0,26.7,.
CC[n+]1c(/C=C/N(C)c2ccccc2)n(-c2ccccc2)c2ccc(-c3nc4ccccc4s3)cc21,-2.4,501.4*,-78.4,-7.6,-0.6
Cc1ccc(/C=C/C(=O)c2ccc([N+](=O)[O-])o2)cc1,-0.9,+,.,10.0,-0.1
CCNc1ccccc(C(=O)/C=C/c2ccc3c(c2)OCO3)c1=O,0.1,438.6*,41.2,32.1,-0.4
COCCn1c(N)c(N(Cc2ccccc2)C(=O)CN2C(=O)NC(C)(c3ccccc3)C2=O)c(=O)[nH]c1=O (configuration not stated),0.4,530.9*,-3.2,6.6,-0.2
CCCN(C1CCS(=O)(=O)C1)S(=O)(=O)c1ccc2ccccc2c1 (configuration not stated),.,6.5,.,.,.
O=C(CCSc1nnc(-c2ccncc2)o1)Nc1ccc(Cl)cc1,-0.1,450.0*,.,45.4,-0.9
COc1cc(C(=O)N2CCC3(CC2)NCCc2[nH]cnc23)cc(OC)c1OC,0.2,-7.8,-6.2,6.9,.
O=C(COc1ccc(S(=O)(=O)N2CCOCC2)cc1)NC1CCCCC1,.,0.8,.,.,.
O=C(C1CCN(S(=O)(=O)c2cnc[nH]2)CC1)N1CCN(c2ccc([N+](=O)[O-])cc2)CC1,0.5,8.8,18.5,15.4,.
COc1cccc(N2CCN(S(=O)(=O)c3ccc(-n4cnnn4)cc3)CC2)c1,0.2,1.1,0.2,17.7,.
Cc1ccc(C(C)(C)NC(=O)C2CCC(=O)N(CC3CCCCC3)C2)cc1 (configuration not stated),0.3,158.4,-2.3,-0.8,.
CC(C)(C)CC(=O)Nc1nnc(SCC(=O)N2CCCCC2)s1,-0.7,-13.8,-7.0,.,.
O=C(COc1ccc(Cl)cc1Br)OCC(=O)c1ccc[nH]1,.,1.1,-9.7,.,.
Cc1nn(C)c(C(=O)N2CCOCC2)c1Cl,-1.0,8.2,-2.3,3.5,.
CCc1ccc(CN(C)C(=O)c2cc(COc3ccc(OC)cc3Cl)on2)nc1,1.9,446.9,-0.9,1.7,.
CCN1C(=NCC(C)C)N[C@@H](c2cccc(C(F)(F)F)c2)C(C(=O)OC)=C1C,-0.1,779.0*,5.0,21.2,0.1
Cc1c(NP(=O)(c2ccc(Br)cc2)c2ccc(Br)cc2)c(=O)n(-c2ccccc2)n1C,0.0,381.4*,4.6,13.1,0.0
CC1CCN(CCCCOc2ccc(C(C)(C)C)cc2)CC1,1.0,9.5,-6.6,6.2,.
COC(=O)Cc1ccc(NC(=S)N2CCN(CCO)CC2)cc1,0.1,126.5,-17.2,10.4,.
CCN1C(=NCCCCO)N[C@@H](c2cccc(C(F)(F)F)c2)C(C(=O)OC)=C1C,-0.3,657.6*,3.8,9.1,0.8
SMILES,HIF act,SUMO Mot1 rescue,ALR H2O2 inh,AI-2 QS mod,Yeast Mot1 SUMO
OCC[C@@H]1C[C@H](O)[C@@H](O)[C@]2(CCc3ccccc3CO2)O1,-0.5,751.2*,4.0,-1.4,-0.2
COc1ccccc1CN1CCC(CNS(=O)(=O)c2cc(-c3onc(C)c3C)ccc2OC)CC1,-0.5,33.8,0.4,25.1,.
CCOC(=O)N1CCN(Cc2ccc(OCC(O)CN3CCCCC3)cc2)CC1 (configuration not stated),-1.7,3.2,.,12.1,.
C#CCOCCOCCOCCNc1nc(N2CCN(C(=O)[C@H](CC(N)=O)n3cc(C(N)[C@H](C)CC)nn3)CC2)nc(N2CCN(C(=O)[C@H](CC(N)=O)n3cc(C(N)[C@@H](C)CC)nn3)CC2)n1 (some centres not stated),.,-16.5,1.3,.,.
O=C(OCCCN=C1NS(=O)(=O)c2ccccc21)c1cccs1,-0.9,579.4*,1.4,32.4,-0.2
COc1ccc(NC(=O)CCC(=O)Nc2nnc(C(F)(F)F)s2)c(OC)c1,-0.5,819.6*,-15.8,13.0,-0.1
COc1ccc(S(=O)(=O)N2CCc3cc4c(cc3C2C)OCCCO4)cc1 (configuration not stated),0.1,599.9*,-3.7,-4.8,-0.6
CCOc1ccc(/C=N/NC(=O)C2(O)c3ccccc3-c3ccccc32)cc1,-0.7,-20.6,-4.7,8.4,.
Cc1cc(C)cc(N2C(=O)CC(Sc3ncn[nH]3)C2=O)c1 (configuration not stated),0.0,452.2*,-4.0,15.4,-1.6
Cn1c(-c2sc3cc(C(F)(F)F)cnc3c2-c2cccs2)n[nH]c1=S,0.1,+,-26.5,10.4,-0.2
OC[C@H]1O[C@@H](O[C@@H]2[C@@H](CO)O[C@@](O)(CO)[C@H]2O)[C@H](O)[C@@H](O)[C@H]1O,-0.2,7.0,4.2,0.8,.
COc1cccc(C(=O)Nc2ccc(NC(=O)C3C4C=CC(C4)C3C(=O)O)cc2)c1 (configuration not stated),1.1,-7.6,-15.6,30.3,.
CCN(C(=O)CCS(=O)(=O)c1ccc2c(c1)oc(=O)n2C)c1ccc(OC)cc1,-0.3,378.1*,-8.0,25.9,-0.1
CCOc1ccc(C)cc1S(=O)(=O)n1nc(C)cc1C,-0.2,477.2*,-16.8,21.4,-0.4
O=C(NNC(=O)C12CC3CC(CC(C3)C1)C2)c1ccccn1,-0.1,998.3*,-7.7,63.7,0.0
C/C(=N\NC(=O)c1ccc(NS(=O)(=O)c2cccs2)cc1)c1ccccc1,0.4,-0.9,50.7,4.7,.
Cc1ccc(CNC(=O)c2ccc(N3CCC4(CC3)CC(c3ccccc3)=NO4)c(NC(=O)c3cccc(C)c3)c2)cc1,-0.3,947.3*,4.2,17.0,0.1
COC(=O)c1ccc(SCC(=O)N2CCC(C)CC2)c([N+](=O)[O-])c1,0.2,836.3*,-5.3,25.5,0.1
CN(C(=O)c1cncc(Br)c1)C1C2CC3CC(C2)CC1C3 (configuration not stated),-25.3,779.5*,-3.3,29.9,-0.2
CCc1cc(C(=O)Nc2ccccc2N2CCOCC2)sc1C,.,52.4,-30.5,.,.
COc1cccc(CN2CCN(Cc3ccco3)CC2)c1,0.9,4.1,1.3,5.8,.
O=C(c1ccc(OC2CCN(CCc3ccccc3)CC2)cc1)N1CCCC1,-0.3,608.3*,-7.6,1.8,-0.4
O=C1COc2ccc(C(=O)COC(=O)c3ncc(Cl)c(Cl)c3Cl)cc2N1,0.1,851.5*,-3.6,.,0.4
COc1ccc(C2=Nn3c(nnc3-c3ccco3)SC2)cc1,1.4,532.8*,0.4,48.2,-0.6
Cc1cc(-c2ccc(Cl)cc2Cl)c(C#N)c(=O)[nH]1,1.1,418.3*,-1.5,28.2,0.9
Cc1nc(NC(=O)CSc2nc(N)cc(N)n2)sc1C,0.3,660.7*,94.2*,17.4,0.1
Cc1ccc2nc(NC(=O)CNS(=O)(=O)c3ccc(Br)s3)sc2c1,-0.3,519.7*,-1.7,17.4,0.0
